The results in this text go back to PubChem BioAssay (NCI).

Molecules are shown by their SMILES. Several values for one entry are separate records, joined by “and”; a condition that tells them apart may be missing. Equal values may be shown once. This is part of a sample that, as a whole, favours compounds with a hit. Of some 79,000 tested, about 15% had one in any assay. The source holds several records for some structures; these can differ, active in one and inactive in another. Activity calls are given as the source filed them. No stated cut-off is given here; in the data, active means growth inhibition above about 70%; inactive means the rest.

Assay [1] can be described thus: NCI Yeast Anticancer Drug Screen. Data for the rad50 strain (AID 155).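 Further: 0% = growth of vehicle-only cultures of the same strain.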 The note with it: S. cerevisiae rad50 strain growth inhibition, stronger effect = higher value. In a few lines: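 Vehicle-treated cultures provide the reference for the growth inhibition reported for compound-exposed, repair-deficient yeast.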
Assay [2] in a line: NCI Yeast Anticancer Drug Screen. Data for the mec2-1 strain (AID 157). The note with it: S. cerevisiae mec2-1 strain, stronger effect = higher value. In a few lines:
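Vehicle-treated cultures served as reference for growth inhibition of compound-exposed mec2-1 yeast.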

Assay [3] is described as follows: NCI Yeast Anticancer Drug Screen. Data for the sgs1 mgt1 strain (AID 161).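 Further: 0% = growth of cultures given vehicle only.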 The note with it: S. cerevisiae sgs1 mgt1 strain, stronger effect = higher value. In a few lines:
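Mutant yeast exposed to compound; growth scored against vehicle-only wells.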

Assay [4] is described as follows: NCI Yeast Anticancer Drug Screen. Data for the cln2 rad14 strain (AID 165).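 Further: 0% = growth equal to vehicle treated cultures.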 The note with it: S. cerevisiae cln2 rad14 strain, stronger effect = higher value. The procedure, abridged: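 Each compound was tested on cln2 rad14 yeast. Inhibition of growth was calculated against vehicle-exposed controls.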
A short description of assay [5]: NCI Yeast Anticancer Drug Screen. Data for the bub3 strain (AID 167). The note with it: S. cerevisiae bub3 mutant strain, stronger effect = higher value. The procedure, abridged:
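Mutant yeast screening strain plus compound; vehicle-treated cultures serve as the 0% inhibition reference.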

The nature of assay [6]: NCI Yeast Anticancer Drug Screen. Data for the mlh1 rad18 strain (AID 175). The note with it: S. cerevisiae mlh1 rad18 strain growth inhibition, stronger effect = higher value. In a few lines: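 Vehicle-treated cultures served as the reference for growth inhibition in a yeast strain carrying DNA damage repair alterations exposed to each compound.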
Where [7] appears, read: at 5.0 µM (retest, dose inferred, filed as 0.5).
Setting [8] is: at 50.0 µM (retest, dose inferred, filed as 5.0).

For `C[N-]c1nnnn1C.[Au+].c1ccc([PH+](c2ccccc2)c2ccccc2)cc1`, the growth inhibition in assay [1] (setting [7]) is 99% (active); in assay [1] (setting [8]) it was 97% (active); in assay [1] (at 50.0 µM), 96.3% (active); in assay [2] (setting [7]), 99% (active); in assay [2] (setting [8]), 95% (active); in assay [2] (at 50.0 µM), 97.9% (active). Besides, the growth inhibition in assay [3] (setting [7]) was 99% (active); in assay [3] (setting [8]) it was 97% (active); in assay [3] (at 50.0 µM), 97% (active); in assay [4] (setting [7]) it was 96% (active); in assay [4] (setting [8]), 95% (active); in assay [4] (at 50.0 µM) it was 97.2% (active). Moreover, the growth inhibition in assay [5] (setting [7]) was 98% (active); in assay [5] (setting [8]), 96% (active); in assay [5] (at 50.0 µM), 96% (active); in assay [6] (setting [7]), 97% (active); in assay [6] (setting [8]), 94% (active); in assay [6] (at 50.0 µM), 97% (active).

As to `CC[C@@]1(O)CC(OC2CC(N3CCOCC3)C(O)C(C)O2)c2c(O)c3c(c(O)c2[C@H]1O)C(=O)c1cccc(O)c1C3=O` (some centres not stated), the growth inhibition was 96% (active) in assay [1] (setting [7]); 98% (active) in assay [1] (setting [8]); 59.3% (inactive) in assay [1] (at 50.0 µM); 36% (inactive) in assay [2] (setting [7]); 99% (active) in assay [2] (setting [8]); 51.2% (inactive) in assay [2] (at 50.0 µM). In addition, the growth inhibition in assay [3] (setting [7]) was 63% (inactive); in assay [3] (setting [8]), 99% (active); in assay [3] (at 50.0 µM) it was 49.4% (inactive); in assay [4] (setting [7]) it was 31% (inactive); in assay [4] (setting [8]) it was 99% (active); in assay [4] (at 50.0 µM), 97.3% (active). Further, the growth inhibition in assay [5] (setting [7]) is 24% (inactive); in assay [5] (setting [8]) it was 99% (active); in assay [5] (at 50.0 µM) it was 99% (active); in assay [6] (setting [7]), 52% (inactive); in assay [6] (setting [8]) it was 98% (active); in assay [6] (at 50.0 µM) it was 51.1% (inactive).

`Oc1c(Cl)c(Cl)c(Cl)c(Cl)c1Cl.[Cu+2]`: the growth inhibition was 23% (inactive) in assay [1] (setting [7]); 98% (active) in assay [1] (setting [8]); 88.5% (active) in assay [1] (at 50.0 µM); 18% (inactive) in assay [2] (setting [7]); 99% (active) in assay [2] (setting [8]); 89.8% (active) in assay [2] (at 50.0 µM). The growth inhibition is 31% (inactive) in assay [3] (setting [7]); 98% (active) in assay [3] (setting [8]); 81% (active) in assay [3] (at 50.0 µM); 8% (inactive) in assay [4] (setting [7]); 99% (active) in assay [4] (setting [8]); 92.8% (active) in assay [4] (at 50.0 µM). Moreover, the growth inhibition was 11% (inactive) in assay [5] (setting [7]); 97% (active) in assay [5] (setting [8]); 89.5% (active) in assay [5] (at 50.0 µM); 15% (inactive) in assay [6] (setting [7]); 96% (active) in assay [6] (setting [8]); 88.6% (active) in assay [6] (at 50.0 µM).

As to `c1ccc2c(c1)c1cccc3c4c5ccccc5c5cccc(c2c13)c54`, the growth inhibition in assay [1] (setting [7]) is -1% (inactive); in assay [1] (setting [8]) it was -1% (inactive); in assay [1] (at 50.0 µM) it was 1.9% (inactive); in assay [2] (setting [7]) it was -2% (inactive); in assay [2] (setting [8]) it was 0% (inactive); in assay [2] (at 50.0 µM) it was 15.7% (inactive). Further, the growth inhibition was -2% (inactive) in assay [3] (setting [7]); -1% (inactive) in assay [3] (setting [8]); 11.4% (inactive) in assay [3] (at 50.0 µM); 1% (inactive) in assay [4] (setting [7]); -5% (inactive) in assay [4] (setting [8]); 78.1% (active) in assay [4] (at 50.0 µM). Also, the growth inhibition is 0% (inactive) in assay [5] (setting [7]); 1% (inactive) in assay [5] (setting [8]); -1.25% (inactive) in assay [5] (at 50.0 µM); -3% (inactive) in assay [6] (setting [7]); -2% (inactive) in assay [6] (setting [8]); 14.6% (inactive) in assay [6] (at 50.0 µM).

`O=C1NC(=O)C(C(c2ccnc3ccccc23)C2C(=O)NC(=O)NC2=O)C(=O)N1`: the growth inhibition in assay [1] (setting [7]) is -6% (inactive); in assay [1] (setting [8]), -6% (inactive); in assay [1] (at 50.0 µM), 30.1% (inactive); in assay [2] (setting [7]), 0% (inactive); in assay [2] (setting [8]), -6% (inactive); in assay [2] (at 50.0 µM), 34% (inactive). Moreover, the growth inhibition in assay [3] (setting [7]) was -5% (inactive); in assay [3] (setting [8]) it was -4% (inactive); in assay [3] (at 50.0 µM), 55.9% (inactive); in assay [4] (setting [7]), 3% (inactive); in assay [4] (setting [8]), -7% (inactive); in assay [4] (at 50.0 µM) it was 62.6% (inactive). Also, the growth inhibition is -6% (inactive) in assay [5] (setting [7]); 5% (inactive) in assay [5] (setting [8]); 42.6% (inactive) in assay [5] (at 50.0 µM); 0% (inactive) in assay [6] (setting [7]); -5% (inactive) in assay [6] (setting [8]); 35.8% (inactive) in assay [6] (at 50.0 µM).

As to `Nc1ccc(Cc2ccc(N)c(Cl)c2)cc1Cl`, the growth inhibition was -6% (inactive) in assay [1] (setting [7]); 90% (active) in assay [1] (setting [8]); 78% (active) in assay [1] (at 50.0 µM); -8% (inactive) in assay [2] (setting [7]); 78% (active) in assay [2] (setting [8]); 95.1% (active) in assay [2] (at 50.0 µM). Further, the growth inhibition in assay [3] (setting [7]) is -1% (inactive); in assay [3] (setting [8]), 92% (active); in assay [3] (at 50.0 µM), 95.2% (active); in assay [4] (setting [7]), -10% (inactive); in assay [4] (setting [8]), 91% (active); in assay [4] (at 50.0 µM) it was 75.8% (active). For the same molecule, the growth inhibition is 0% (inactive) in assay [5] (setting [7]); 93% (active) in assay [5] (setting [8]); 96.8% (active) in assay [5] (at 50.0 µM); -3% (inactive) in assay [6] (setting [7]); 97% (active) in assay [6] (setting [8]); 97.2% (active) in assay [6] (at 50.0 µM).

Regarding `CCOC(=O)C1CC12c1ccccc1-c1ccccc12` (configuration not stated), the growth inhibition in assay [1] (setting [7]) was 2% (inactive); in assay [1] (setting [8]), 23% (inactive); in assay [1] (at 50.0 µM), 73.5% (active); in assay [2] (setting [7]), -6% (inactive); in assay [2] (setting [8]), 29% (inactive); in assay [2] (at 50.0 µM), 52.9% (inactive). Also, the growth inhibition was -23% (inactive) in assay [3] (setting [7]); 48% (inactive) in assay [3] (setting [8]); 67.2% (inactive) in assay [3] (at 50.0 µM); -6% (inactive) in assay [4] (setting [7]); -5% (inactive) in assay [4] (setting [8]); 19.8% (inactive) in assay [4] (at 50.0 µM). Moreover, the growth inhibition in assay [5] (setting [7]) was 1% (inactive); in assay [5] (setting [8]) it was 4% (inactive); in assay [5] (at 50.0 µM) it was 14.9% (inactive); in assay [6] (setting [7]) it was -1% (inactive); in assay [6] (setting [8]), 41% (inactive); in assay [6] (at 50.0 µM) it was 69.5% (inactive).

In the case of `COc1cc(C2c3cc4c(cc3[C@@H](Nc3ccc(F)cc3)C3COC(=O)[C@H]23)OCO4)cc(OC)c1O` (some centres not stated), the growth inhibition in assay [1] (setting [7]) was 96% (active); in assay [1] (setting [8]) it was 96% (active); in assay [1] (at 50.0 µM) it was 85.3% (active); in assay [2] (setting [7]) it was 97% (active); in assay [2] (setting [8]), 98% (active); in assay [2] (at 50.0 µM), 91.2% (active). For the same molecule, the growth inhibition in assay [3] (setting [7]) is 94% (active); in assay [3] (setting [8]), 99% (active); in assay [3] (at 50.0 µM), 88.9% (active); in assay [4] (setting [7]), 41% (inactive); in assay [4] (setting [8]), 99% (active); in assay [4] (at 50.0 µM), 87.8% (active). Moreover, the growth inhibition in assay [5] (setting [7]) is 99% (active); in assay [5] (setting [8]), 99% (active); in assay [5] (at 50.0 µM), 88.6% (active); in assay [6] (setting [7]), 95% (active); in assay [6] (setting [8]), 95% (active); in assay [6] (at 50.0 µM), 88.1% (active).

For the molecule `Brc1ccc(N2C[N+](c3ccc(Br)cc3)=NC(c3ccccc3)=N2)cc1`, the growth inhibition in assay [1] (setting [7]) was 23% (inactive); in assay [1] (setting [8]) it was 94% (active); in assay [1] (at 50.0 µM), 97.5% (active) and 18.3% (inactive); in assay [2] (setting [7]), -2% (inactive); in assay [2] (setting [8]), 96% (active); in assay [2] (at 50.0 µM), 97.8% (active) and -1.3% (inactive). For the same molecule, the growth inhibition is 6% (inactive) in assay [3] (setting [7]); 92% (active) in assay [3] (setting [8]); 98.5% (active) and 10.9% (inactive) in assay [3] (at 50.0 µM); 16% (inactive) in assay [4] (setting [7]); 98% (active) in assay [4] (setting [8]); 98.5% (active) and 10.1% (inactive) in assay [4] (at 50.0 µM). The growth inhibition in assay [5] (setting [7]) was 2% (inactive); in assay [5] (setting [8]) it was 99% (active); in assay [5] (at 50.0 µM) it was 98.5% (active) and -3.05% (inactive); in assay [6] (setting [7]) it was 9% (inactive); in assay [6] (setting [8]), 97% (active); in assay [6] (at 50.0 µM) it was 98.3% (active) and 13.1% (inactive).
